# Potency and affinity values are given separately. The source made the active and inactive calls.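 Rule for the calls: active = viability loss whose fitted half-maximal concentration is at most twice the top valid tested dose; inconclusive = flat curve with 30 to 70% loss, or poor fit; inactive = the rest.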
# Experiment: viability loss in HepG2 liver cells – cell-based, ATP luminescence, cherry-pick, set 6, cytotoxicity control, dose response (AID 1053125);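 note: negative values mean loss of viability signal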
# Conditions: ATP luminescence (CellTiter-Glo), 72 h; series mostly up to 26 µM; activity change, negative = cytotoxicity: at the top concentration
row,Structure (SMILES),"activity change, negative = cytotoxicity"
1,Cc1ccc(C(=O)OCC(=O)Nc2c(C)nn(-c3ccccc3)c2C)c(O)c1,9.12% (inactive)
2,Cc1c(C(=O)NCc2cccc([N+](=O)[O-])c2)sc(=O)n1Cc1cccc(F)c1,-4.27% (inactive)
3,CCn1c(=NC(=O)CSC(C)=O)sc2cc(OC)ccc21,-8% (inactive)
4,Cc1noc(C)c1S(=O)(=O)N(CC(=O)N1CCCCCC1)c1ccc(C(C)C)cc1,-21.8% (inactive)
5,N#Cc1c2ccc(OCC(N)=O)cc2n2ccccc12,-3.56% (inactive)
6,Cc1cccn2c(=O)c(/C=C(\C#N)C(=O)NC3CCS(=O)(=O)C3)c(N3CCC(C(N)=O)CC3)nc12 (stereo not given),-0.312% (inactive)
7,CC(C)N1CCc2c(sc(NC(=O)Cc3ccccc3)c2C#N)C1,8.38% (inactive)
8,Nn1c(SCC(=O)N2CCCC2)nnc1-c1cccs1,-0.141% (inactive)
9,Cn1cc(C(c2ccccc2OCC(=O)O)c2cn(C)c3ccccc23)c2ccccc21,15.3% (inactive)
10,Cc1ccc(S(=O)(=O)CCC(=O)OCC(=O)Nc2cccc(S(=O)(=O)N3CCCCC3)c2)cc1,-2.25% (inactive)
11,CCOC(=O)C1=CN(CC2CCCO2)C=C(C(=O)OCC)C1c1ccccc1C(F)(F)F (stereo not given),-9.68% (inactive)
12,O=C(Nc1ccc2c(c1)OCCO2)c1ccc(NC(=O)C2CCCO2)cc1 (stereo not given),-12.3% (inactive)
13,Clc1cccc(CN2CCN(Cc3nc(CCc4ccccc4)no3)CC2)c1,-10.7% (inactive)
14,CCOc1ccc(NC(=O)CN(C)C(=O)CCCNC(=O)c2ccc(Cl)cc2)cc1OCC,-7.49% (inactive)
15,CCOC1=NN(c2ncc(C(F)(F)F)cc2Cl)C(=O)C1,-7.01% (inactive)
16,Cc1cc(CNC(=O)c2ccc3c(c2)OCO3)c2ccccc2n1,-4.91% (inactive)
17,CCN(CC)CCCNc1nc(C)cc(COC)c1C#N,-2.85% (inactive)
18,CC(=O)NNc1cc(N2CCOCC2)nc(N2CCOCC2)n1,6.7% (inactive)

row,Structure (SMILES),"activity change, negative = cytotoxicity"
1,COc1ccc(C(=O)c2sc3nc(-c4ccc(OC)cc4)ccc3c2N)cc1,-0.796% (inactive)
2,O=C1CCc2cc(S(=O)(=O)NC(Cc3ccccc3)C(=O)NCCC3=CCCCC3)ccc2N1 (stereo not given),5.87% (inactive)
3,CC(C)(C)[C@H]1CCC(=O)N([C@H](CSc2ccccc2)Cc2ccccc2)CC1,-0.826% (inactive)
4,COc1ccccc1C1C2=C(CC(C)(C)CC2=O)N(CC(=O)O)C2=C1C(=O)CC(C)(C)C2,7.42% (inactive)
5,CSc1ccc(Cl)c(C(=O)N2CCOc3ccccc32)c1,-2.96% (inactive)
6,O=c1oc2c(CN3CCCCC3)c(O)ccc2cc1-c1nc2ccccc2[nH]1,-10.6% (inactive)
7,COc1ccc(C2CC(c3ccccc3)=NN2c2ccc(C(N)=O)cc2)cc1 (stereo not given),2.22% (inactive)
8,Fc1ccc(-c2nc3ccccn3c2NCc2ccc3c(c2)OCO3)cc1,-7.07% (inactive)
9,O=C(O)c1cccc(NC(=O)c2cn(-c3ccccc3)nc2-c2cccc(Br)c2)c1,-7.45% (inactive)
10,C=CCn1c(=N)c(C#N)cc2c(=O)n3ccccc3nc21,-4.55% (inactive)
11,CNNC(=S)NC1CC2CC1C1C=CCC21 (stereo not given),-6.4% (inactive)
12,Cc1cccn2c(=O)c3cc(C(N)=S)c(=N)n(CCCOC(C)C)c3nc12,-6.1% (inactive)
13,CCc1ccccc1S(=O)(=O)Cc1ccc(C(=O)N2CCN(c3ccccc3OC)CC2)o1,12.5% (inactive)
14,Cc1cc(-n2c(=O)c(C#N)cc3c(=O)n4cccc(C)c4nc32)no1,-6.56% (inactive)
15,Cc1cccn2c(=O)c3cc(C(=O)NCCN4CCOCC4)c(=N)n(Cc4ccc(F)cc4)c3nc12,22.3% (inactive)
16,Cc1cccn2c(=O)c3cc(C(=O)NCC4CCCO4)c(=N)n(CC4CCCO4)c3nc12 (stereo not given),1.16% (inactive)
17,COc1ccc(Cn2nnnc2C(CC(C)C)N2CCC(C(N)=O)CC2)cc1 (stereo not given),-8.56% (inactive)

# — PubChem BioAssay AID1053125 (Broad Institute, 2014)
